Data published in PubChem BioAssay AID763 (NMMLSC, 2007).

target: fMet-Leu-Phe receptor (Homo sapiens) (UniProt P21462); experiment: human FPR1 ligand displacement single-point test – cell-based, single concentration, selectivity assay for FPRL1 ligand SAR project, SAR follow-up (AID 763); conditions: FPR1-expressing cells, fluorescent ligand binding inhibition, stronger effect = higher value; at 5.4 µM unless noted
Sequence (P21462 whole entry, looked up): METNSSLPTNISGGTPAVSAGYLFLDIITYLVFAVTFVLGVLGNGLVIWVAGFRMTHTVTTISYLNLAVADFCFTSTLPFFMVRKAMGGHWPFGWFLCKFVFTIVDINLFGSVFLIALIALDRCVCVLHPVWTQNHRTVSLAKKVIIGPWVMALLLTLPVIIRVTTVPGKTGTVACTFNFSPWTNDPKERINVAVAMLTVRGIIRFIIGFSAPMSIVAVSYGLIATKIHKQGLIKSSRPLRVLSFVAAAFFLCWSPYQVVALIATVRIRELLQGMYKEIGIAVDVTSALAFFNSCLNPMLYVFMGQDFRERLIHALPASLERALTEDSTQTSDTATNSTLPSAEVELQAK

inhibition, inactive:
Clc1cccc(-c2nc(N3CCN(c4ccccc4)CC3)nc3c2COc2ccccc2-3)c1 -0.5% [at 4.9 µM]
CC(=O)N1CCN(c2nc(-c3ccccc3)c3cc(C)ccc3n2)CC1 -0.1% [at 6.4 µM]
O=C(O)CCCC(=O)N1CCN(c2nc(-c3ccccc3)c3cc(Br)ccc3n2)CC1 -1.2% [at 4.6 µM]
Cc1ccccc1N1CCN(c2nc(-c3ccccc3)c3cc(Br)ccc3n2)CC1 3.5% [at 4.8 µM]
FC(F)(F)c1cc(-c2cccs2)nc(N2CCN(C(c3ccccc3)c3ccccc3)CC2)n1 -2.4% [at 4.6 µM]
COc1ccc(-c2cn3cccnc3n2)cc1NC(=O)c1cccc(C(F)(F)F)c1 -2%
O=C(c1ccccc1Cl)N1CCN(c2nc(-c3ccccc3)c3cc(Cl)ccc3n2)CC1 -3.1% [at 4.8 µM]
Cc1ccc2nc(N3CCN(C(=O)CCCC(=O)O)CC3)nc(-c3ccccc3)c2c1 -4.8% [at 5.3 µM]
COc1ccc(-c2cn3cccnc3n2)cc1NC(=O)CSCc1ccccc1 -0.7% [at 5.5 µM]
CCOC(=O)N1CCN(c2nc(-c3ccc(OC)c(OC)c3)cc(C(F)(F)F)n2)CC1 4.1% [at 5.1 µM]
O=C(O)CCC(=O)N1CCN(c2nc(-c3ccccc3)c3cc([N+](=O)[O-])ccc3n2)CC1 -0.6% [at 5.1 µM]
COc1ccc(-c2cc(C(F)(F)F)nc(N3CCN(Cc4ccccc4)CC3)n2)cc1OC 4.7% [at 4.9 µM]
